Among the data in PubChem BioAssay AID463173 (ICCB-Longwood Screening Facility, Harvard Medical School, 2010) are survival values, retold here.

Where “and” joins values, the source holds several entries; their conditions need not be identical. Equal values may be shown once. Screen size: about 52,000 compounds; about 4,300 (8.3%) were called active. No stated cut-off is given here; in the data, active means survival mostly below about 52% (no sharp cut-off); inactive means mostly above about 56%. Many of the other results were omitted from the sample, so actives are more common in it than they were. Some compounds were tested as several samples or in several runs, with calls that do not always agree.

This test concerns DeltatarO mutant. The test can be described thus: S. aureus survival, RN4220 and DeltatarO strains – OD600, teichoic acid synthesis inhibitors, primary screen (AID 463173). The conditions noted are these: S. aureus RN4220 wild type/DeltatarO growth, OD600, 18 h, stronger effect = lower value, screened at 18.75 µg/mL (by protocol).
`CCCSc1oc(-c2cccs2)nc1S(=O)(=O)c1ccc(Cl)cc1`: the survival was 65% (inactive).

For `COc1ccc(-c2cn3c(n2)sc2cc(C(=O)Nc4ccc(F)cc4Cl)ccc23)cc1`, the survival was 61% (inactive).

As for `CCOc1cc(Cl)c(S(=O)(=O)n2ccnc2)cc1Cl`, the survival was 73% (inactive).

Consider `O=C(N1CCCC1)N1c2ccccc2Sc2ccccc21`, for which the survival is 111% (inactive).

In the case of `O=S(=O)(c1ccc(-c2cnc(C3CC3)o2)cc1)N1CCN(c2cccc(Cl)c2)CC1`, the survival is 75% (inactive).

`Cc1cccc(CC(=O)N2CC(=O)Nc3ccc(Br)cc3C2c2ccc(F)cc2)c1` (centres undefined): the survival is 43% (active).

As for `Cc1cc(NS(=O)(=O)c2ccc(NC(=O)COc3ccc(Br)cc3C)cc2)no1`, the survival is 32% (active).

Regarding `O=C(CSc1nc(Nc2ccc(F)c(F)c2)c2ccccc2n1)c1ccc(Cl)cc1`, the survival was 101% (inactive).

On to `COc1ccc(-c2cc(C(=O)Oc3ccccc3)c3cc(C)ccc3n2)cc1`, for which the survival was 9% (active).

Consider `CC(=O)Nc1nonc1-c1nnc(SCC(=O)Nc2ccc(C)c(Cl)c2)n1C`, for which the survival was 60% (active).

On to `CCOC(=O)c1ccc(NC(=O)Cc2noc3ccc(C)cc23)cc1`, for which the survival is 45% (active).

Take `CCOC(=O)CNC(=O)Nc1cc(C(=O)NCc2ccccc2OC)ccc1N1CCCC1`: the survival is 80% (inactive).

Consider `COc1ccc(-c2cc(C(=O)Oc3cccc(C)c3C)c3ccccc3n2)cc1`, for which the survival was 31% (active).

On to `CCN(CC)c1cc(C)c2cc(NC(=O)c3cc(OC)cc(OC)c3)ccc2n1`, for which the survival is 59% (inactive).

As to `CCc1ccc(C(=O)COC(=O)C(NC(=O)C2CCC(C)CC2)C(C)C)cc1` (centres undefined), the survival is 72% (inactive).

On to `CCC(C)c1ccc(NC(=O)C2CCCN(c3ncccn3)C2)cc1` (centres undefined), for which the survival was 81% (inactive).

For the molecule `Cc1cc(NC(=O)C2CCN(S(=O)(=O)c3ccc(Br)s3)CC2)ccc1Br`, the survival was 79% (inactive).

Regarding `Cc1cccc(N2CCN(CCNC(=O)Nc3ccc(Cl)cc3)CC2)c1C`, the survival was 66% (inactive).

For the molecule `Cc1c2cnn(CC(=O)N3CCN(c4ccccc4)CC3)c(=O)c2c(C)n1Cc1ccc(F)cc1`, the survival was 67% (inactive).

Regarding `O=C(c1ccccc1)N1CCC(c2nc3c(nnn3Cc3ccccc3)c(=O)[nH]2)CC1`, the survival was 13% (active).

`O=C(NCc1ccc2c(c1)CCN2C(=O)c1ccc(F)cc1)c1cc2ccccc2[nH]1`: the survival was 97% (inactive).

For `COC(=O)c1c(-c2ccc(Cl)cc2)noc1N1CCN(c2ccc(F)cc2)CC1`, the survival is 83% (inactive).

Regarding `O=C(NC1CCCCC1)NC1CCN(Cc2nnnn2Cc2ccc(F)cc2)CC1`, the survival is 88% (inactive).

Consider `Cc1ccc(NC(=O)Cn2nnc(C(=O)NCCc3ccccc3)c2N)cc1`, for which the survival is 87% (inactive).

In the case of `Cc1ccc(OCc2nc(-c3ccc(C(=O)NCCc4ccc(Cl)cc4)cc3)oc2C)cc1`, the survival is 84% (inactive).

Take `COc1cccc(CNC(=O)Cn2cc3c(n2)-c2c(oc(C(=O)N4CCCC4)c2C)CC3)c1`: the survival was 76% (inactive).

On to `COc1ccccc1N1CCN(C(=O)c2ccc3c(c2)N(Cc2cc(C)ccc2C)C(=O)c2ccccc2S3(=O)=O)CC1`, for which the survival was 74% (inactive).

Turning to `Cc1ccc(NC(=O)CCS(=O)(=O)c2ccc3c(c2)oc(=O)n3C)c(Br)c1`, the survival is 80% (inactive).

`CCCN(C(=O)c1cc2c(=O)oc3ccc(C)cc3c2s1)c1ccc(OCC)cc1`: the survival was 48% (inactive).

On to `CCOc1ccc(C2c3c(-c4ccccc4O)n[nH]c3C(=O)N2Cc2ccncc2)cc1` (centres undefined), for which the survival is 68% (inactive).

As to `O=C(CC1(O)C(=O)N(CCc2ccccc2)c2ccc(Br)cc21)c1ccccc1` (centres undefined), the survival was 25% (active).

Turning to `CCNC(=O)NC1(C(=O)N2CCC(Cc3ccccc3)CC2)CCCCC1`, the survival was 87% (inactive).

As to `Cc1ccccc1C(=O)Nc1nnc(S(=O)(=O)N2CCCc3ccccc32)s1`, the survival was 96% (inactive).

As for `CCOC(=O)c1c(NC(=O)/C=C/c2ccc(OCC)cc2)sc(C)c1C`, the survival is 50% (inactive).

In the case of `CCOC(=O)c1c(C)oc2ccc(N(C(C)=O)S(=O)(=O)c3c(C)cc(C)cc3C)cc12`, the survival was 168% (inactive).

With `CC1CCN(S(=O)(=O)c2cccc(C(=O)N(C)C3(C)CCS(=O)(=O)C3)c2)CC1` (centres undefined), the survival was 75% (inactive).

As to `Cc1ccc(C)c(CSc2nc3ccncc3n2Cc2nc(-c3ccccc3Cl)oc2C)c1`, the survival is 71% (inactive).

Take `COc1ccc2oc(=O)cc(CN3CCN(Cc4ccccc4)CC3)c2c1`: the survival was 83% (inactive).

On to `COc1ccccc1-c1cc(C(=O)Nc2sc3c(c2C#N)CCCC3)no1`, for which the survival is 130% (inactive).

Consider `COc1ccc(NC(=O)CCn2nc(-c3ccccc3OC)c3c(C)cc(C)nc32)cc1`, for which the survival is 70% (inactive).

On to `Cc1ccc(-c2noc(CNC(=O)c3ccccc3)n2)cc1`, for which the survival is 63% (inactive).

As for `Cc1ccccc1NC(=O)c1c(C)oc2ccc(O)c(CN3CCCCCC3)c12`, the survival is 107% (inactive).

In the case of `COc1ccc(CNC(=O)c2cc(-c3ccc(Br)s3)nc3ccccc23)cc1`, the survival was 77% (inactive).

For the molecule `O=C(NCc1cccs1)c1nn(-c2ccccc2)nc1CO`, the survival is 84% (inactive).

Consider `Cc1cccc(CCNC(=O)C2CCC(CNS(=O)(=O)c3ccccc3)CC2)c1` (centres undefined), for which the survival was 77% (inactive).

Turning to `COC(=O)CN1C(=O)C(C)(C)c2cc(S(=O)(=O)Nc3ccc(C(C)C)cc3)ccc21`, the survival was 79% (inactive).

As to `O=C(CSc1cn(CC(=O)N2CCCCC2)c2ccccc12)NCc1ccccc1`, the survival was 87% (inactive).

`CCOc1ccc(-c2nnc(SCC(=O)c3ccccc3)n2-c2ccccc2)cc1`: the survival is 136% (inactive).

`CCOc1ccc(NC(=O)c2c(NC(=O)c3ccncc3)sc3c2CCC(C(C)(C)C)C3)cc1` (centres undefined): the survival was 113% (inactive).

On to `N#Cc1ccc(S(=O)(=O)N2CCNCC2)cc1`, for which the survival was 98% (inactive).

With `COc1ccc(CCNC(=O)Cn2c(=O)n(-c3ccc(C)c(C)c3)c(=O)c3c(C)c(C)sc32)cc1OC`, the survival was 64% (inactive).

For the molecule `Cc1cc(N2CCN(C)CC2)nc2ccc(NC(=O)Nc3cccc(Cl)c3)cc12`, the survival is 70% (inactive).

In the case of `Cc1ccc(N2CCN(c3nc4c(S(=O)(=O)c5ccc(C)c(C)c5)nnn4c4ccccc34)CC2)c(C)c1`, the survival was 82% (inactive).

For the molecule `Cc1ccc(-n2ncc3c(N4CCCCCC4)ncnc32)cc1C`, the survival was 86% (inactive).

In the case of `CC1CCc2c(sc3nnn(Cc4ccccc4)c(=O)c23)C1` (centres undefined), the survival was 3% (active).

Turning to `O=C(c1ccc2c(Cl)c3c(nc2c1)CCCC3)N1CCN(c2cccc(Cl)c2)CC1`, the survival was 65% (inactive).

As to `CC(Sc1cn(CCNC(=O)c2ccccc2F)c2ccccc12)c1ccccc1` (centres undefined), the survival is 42% (active).

Turning to `O=C(NCC(c1cccnc1)N1CCN(c2ccccc2F)CC1)c1ccc(F)cc1` (centres undefined), the survival was 92% (inactive).

Regarding `CCc1oc(C(=O)O)cc1CN`, the survival was 97% (inactive).

For the molecule `CCCCOc1ccc(C2=NC(c3ccncc3)=Nc3ccc(OCC)cc3N2)cc1`, the survival was 75% (inactive).

In the case of `COc1ccc(NC(=O)CNC(=O)Cn2c(C)cc3ccccc3c2=O)c(OC)c1`, the survival is 62% (inactive).

With `COc1cc(OC)c(NC(=O)Cn2cnc3nc4c(cc3c2=O)CCCC4)cc1Cl`, the survival is -5% (active).

On to `Cc1ccc2c(c1)-c1onc(C(=O)N(C)c3ccc(F)cc3)c1CO2`, for which the survival is 65% (inactive).

As to `CCOC(=O)c1cnc2ccc(OC)cc2c1NCCc1ccc(OC)c(OC)c1`, the survival is 65% (inactive).

As to `CC(C)(C)C1CCc2nc(NC(=O)Cc3ccc(Cl)cc3)sc2C1` (centres undefined), the survival is 18% (active).

For `Nc1nnc(SCc2ccccc2)s1`, the survival is 49% (active).

Regarding `Cc1ccc2c(=O)cc(C(=O)Nc3c(C(=O)c4ccccc4)oc4ccccc34)oc2c1`, the survival was 76% (inactive).

For `COc1ccccc1CNC(=O)C1CCCN(c2nc3ccccc3n3cccc23)C1` (centres undefined), the survival is 53% (inactive).

Consider `CCCCNC(=O)C1CCN(c2nc3ccccc3nc2C(F)(F)F)CC1`, for which the survival is 115% (inactive).

As for `COc1cccc(N2CCN(c3ncnc4c3nc3n4CCCCC3)CC2)c1`, the survival was 20% (active).

Consider `O=C(c1ccccc1)C(Nc1ccccn1)c1ccccc1` (centres undefined), for which the survival is 99% (inactive).

Turning to `COc1cc(OC)c(NC(=O)Nc2ccccc2OCc2cc(=O)n3cc(C)ccc3n2)cc1Cl`, the survival was 103% (inactive).

Consider `O=C(CSc1oc(-c2ccco2)nc1S(=O)(=O)c1ccc(Br)cc1)c1ccc(Cl)cc1`, for which the survival was 52% (inactive).

As to `Cc1ccccc1CS(=O)(=O)Cc1ccc(C(=O)NCCc2ccccc2)o1`, the survival was 86% (inactive).

With `COc1ccc(-c2noc(-c3ccc(NCC4CCCO4)c([N+](=O)[O-])c3)n2)cc1` (centres undefined), the survival is 42% (active).

Turning to `Cc1ccc(-n2ncc3c(N(C)Cc4ccccc4)ncnc32)cc1`, the survival is 89% (inactive).

For `COc1ccc(C2CC(=O)c3c([nH]c(C(=O)OC4CCCCCC4)c3C)C2)cc1` (centres undefined), the survival was 79% (inactive).

Consider `CCOc1ccc(CCNC(=O)CCCc2nnc3n(C)c(=O)c4sccc4n23)cc1OCC`, for which the survival was 93% (inactive).

Regarding `Cc1cc(C)cc(-n2c(SCC(=O)N3CCCCCC3)nc3c([nH]c4ccccc43)c2=O)c1`, the survival is 94% (inactive).

On to `COc1cccc(N2CCN(C(=O)C3CCC(CNS(=O)(=O)c4ccc(Br)s4)CC3)CC2)c1` (centres undefined), for which the survival is 78% (inactive).

For `CCOc1ccc(-c2nonc2NC(=O)c2oc3cc(C)c(C)cc3c2C)cc1OCC`, the survival is 43% (active).

`COCCNC(=O)CCC(=O)N1Cc2cccc(OC)c2Oc2ncccc21`: the survival was 89% (inactive).

On to `COC(=O)c1cc2occc2n1CC(=O)Nc1ccc(C(C)C)cc1`, for which the survival was 93% (inactive).

`COc1nc(-c2ccccc2)ccc1-c1noc(C(C)C)n1`: the survival is 91% (inactive).

On to `CCOC(=O)C(C)Sc1nc(-c2ccccc2)ccc1C#N` (centres undefined), for which the survival was 82% (inactive) and -1% (active).

For the molecule `Cc1ccccc1-c1noc(CSc2nc3ccccc3[nH]2)n1`, the survival is 57% (inactive).

For the molecule `COc1ccc(C(=O)Oc2c(Sc3ccc(C)cc3)c(C)nn2C(C)(C)C)cc1OC`, the survival was 115% (inactive).

Turning to `COc1ccc(NC(=O)Cn2ccn(-c3ccccc3)c(=O)c2=O)cc1`, the survival is 52% (inactive).

With `CC(C)(C)C1CCc2oc3ccc(NS(=O)(=O)c4cc(Cl)ccc4Cl)cc3c2C1` (centres undefined), the survival was 73% (inactive).

Take `CN(Cc1ccccc1)c1nc2c(S(=O)(=O)c3ccccc3)nnn2c2ccsc12`: the survival is 70% (inactive).

Turning to `COc1ccc(-c2nnn(CC(=O)N(CC(=O)NCc3ccccc3)c3ccc4c(c3)OCCO4)n2)cc1OC`, the survival was 69% (inactive).

`CC(C)CN(c1ccccc1)S(=O)(=O)c1nnc(NC(=O)C2CCCCC2)s1`: the survival was 51% (inactive).

With `CCOCCCNC(=O)C1CCN(c2nn3cc(-c4ccc(F)cc4)nc3s2)CC1`, the survival is 86% (inactive).

In the case of `O=C(Nc1ccccc1C(=O)OCc1cc(=O)n2c3c(sc2n1)CCCC3)c1ccccc1`, the survival is 107% (inactive).
